High-throughput results (PubChem)
Peg3 prom inh-1: reduces Peg3 promoter-driven luciferase expression in HeLa. 1.7% of 360,000 active. HeLa PEG-Prom luciferase reporter, luminescence, overnight. inhibition, % at 20 µM;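 active means inhibition of at least 50% at 20 µM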
TWEAK Fn14 block: TWEAK-Fn14 signaling inhibition; TWEAK-stimulated Fn14 reporter cells, luciferase luminescence, 8 h; inhibition, % at 10 µM; 2% of 360,000 active; AID 1159606; in the data active means inhibition above about 50%
CF NFkB inh: inhibitors of cystic fibrosis induced NF-kB. 0.86% of 360,000 active. AID 588850. KKLEB NF-kB-GFP reporter, PAF-induced, GFP fluorescence overnight. inhibition, % at 5 µM;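 active means at least 50% inhibition at 5 µM, scaled per plate between neutral and stimulator controls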;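 further: PAF is a Pseudomonas aeruginosa culture filtrate used as stimulus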
KKLEB cytotox: reduces viability of KKLEB cystic fibrosis airway cells. KKLEB CF airway cells viability, ATPlite luminescence, overnight; hits give low values; cells stimulated with P. aeruginosa culture filtrate. activity change (cytotoxicity), % at 5 µM. 0.36% of 360,000 active. AID 602141;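 active means corrected activity change at or below -50% at 5 µM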
TROY signal inh: TROY signaling inhibition | Q293 LMP1-TROYcd NF-kB luciferase reporter, 4 h | inhibition, % at 10 µM | 0.98% of 360,000 active | AID 1347056;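 active means compounds whose plate-normalised and pattern-corrected inhibition of the luciferase reporter signal at the single screening dose is 50% or more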
HIF-2a inh: inhibitors of HIF-2a; 786-0 RCC cells HIF-2a reporter, luciferase luminescence, overnight; inhibition, % at 18.8 µM; 0.72% of 360,000 active;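 active means inhibition of the luminescence signal of 40% or more relative to plate controls, in a single-dose primary screen at 18.75 µM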
Peg3 prom inh-2: Peg3 promoter inhibition confirmation; shares compounds with Peg3 prom inh-1; HeLa PEG-Prom luciferase reporter, luminescence, overnight; inhibition, % at 20 µM; 84% of 1,300 active;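 active means at 20 µM dose, 40% or more inhibition averaged across four replicates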
Large screens that a line does not name were inactive (follow-up assays come after a bar, where shown). Only some compounds are listed: those with a hit (about 3.9% of all), similar ones and a draw of the others.

CCN(CC)c1ccc(C(=C2C=CC(=[N+](CC)CC)C=C2)c2ccccc2)cc1	Peg3 prom inh-1 95.9, TWEAK Fn14 block 106.6, CF NFkB inh 85.0, KKLEB cytotox -86.3, TROY signal inh 88.6, HIF-2a inh 83.8 | Peg3 prom inh-2 98.6
Cc1ccc2cccc(OCC(=O)Nc3cccc(S(=O)(=O)N4CCCC4)c3)c2n1	Peg3 prom inh-1 64 | Peg3 prom inh-2 64
COc1ccccc1OCCn1cc(C(=O)C(C)C)c2ccccc21	none
CCC1(C)Cc2nc3[nH]c(=S)n(-c4ccccc4)c(=O)c3cc2CO1 (stereo unspecified)	none
COc1ccc(NC(=O)c2cc3c(CO)cnc(C)c3oc2=Nc2cccc(C)c2)c(OC)c1	Peg3 prom inh-1 89 | Peg3 prom inh-2 inactive
COc1cccc(N2CCN(C(=O)c3ccc(Cl)c(S(=O)(=O)N4CCCCCC4)c3)CC2)c1	none
CC(C)(C)S(=O)N1Cc2cc(C(=O)NCc3ccc(Oc4ccccc4)cc3)nc(-c3cccc(-c4cc5ccccc5o4)c3)c2[C@@H]1CCO (stereo partly specified)	Peg3 prom inh-1 80.1 | Peg3 prom inh-2 inactive
O=C(CN1C(=O)c2ccccc2C1=O)Nc1ccccc1C(F)(F)F	none
CCC1(c2ccccc2)NC(=O)N(CC(=O)Nc2cc(S(=O)(=O)N3CCCCCC3)ccc2OC)C1=O (stereo unspecified)	Peg3 prom inh-1 54 | Peg3 prom inh-2 70
CC(C)NC1CCC(Nc2ccnc3cc(Cl)ccc23)CC1 (stereo unspecified)	none
C=CCN(C(=O)c1csnn1)C(C(=O)NC1CCCCC1)c1ccc(C)cc1 (stereo unspecified)	none
COC(CNC(=O)c1ccc2c3c(onc13)-c1ccccc1C2=O)OC	Peg3 prom inh-1 102 | Peg3 prom inh-2 99
CCC(c1ccc(O)c(O)c1)C(CC)c1ccc(O)c(O)c1 (stereo unspecified)	Peg3 prom inh-1 100, CF NFkB inh 84, HIF-2a inh 79 | Peg3 prom inh-2 98
O=C(O)c1cccc(COc2ccc3c(c2)CCC3)c1	Peg3 prom inh-1 85.0, HIF-2a inh 88.2 | Peg3 prom inh-2 72.5
N#C/C(=C\c1ccncc1)c1nc2ccccc2o1	none
O=[N+]([O-])c1cc(-c2csc(NCCc3nc4cc(Cl)c(N5CCCCC5)cc4n3CCCO)n2)ccc1Cl	none
O=C(CSCc1ccc(Cl)cc1)N/N=C/c1ccco1	none
O=C(NCCNC(=O)c1ccco1)c1ccc(F)cc1	none
COc1ccc(C(NC(C)=O)c2cc(Cl)c3cccnc3c2O)cc1 (stereo unspecified)	Peg3 prom inh-1 64 | Peg3 prom inh-2 64
COc1ccc(-c2ccc3[nH]c4c(c3c2)CCN2C[C@@H]([C@H](C)OC(=O)Nc3cc(Cl)cc(Cl)c3)[C@@H](N(C)C(=O)Nc3cc(Cl)cc(Cl)c3)C[C@@H]42)cc1	none
CC(C)[C@@H]1Cc2[nH]c(=O)[nH]c(=O)c2[C@H](C)O1	none (no result: Peg3 prom inh-1, CF NFkB inh, KKLEB cytotox)
O=C(Nc1ccc(C(=O)O)cc1)/C(=C\c1ccco1)NC(=O)c1ccccc1Cl	none
COc1ccc(C2=NO[C@@H]3C(=O)N(c4ccc5c(c4)OCCO5)C(=O)[C@H]23)cc1OC	TWEAK Fn14 block 81, TROY signal inh 69
CCOc1ccc(N2CC(C(=O)N3CCCC3)CC2=O)cc1 (stereo unspecified)	none
CCOc1ccc(-c2ccc(SC)nn2)cc1	Peg3 prom inh-1 76, KKLEB cytotox -60, TROY signal inh 75 | Peg3 prom inh-2 45
COc1cc([C@@H]2C[C@H]3CN(c4ccccc4)C(=O)[C@]34CCCN24)cc(OC)c1OC	Peg3 prom inh-1 87
Cc1cc(C)cc(CSCC(=O)N/N=C/c2ccc(OCC(=O)NCc3ccco3)cc2)c1	none
CCOc1ccccc1NC(=O)c1oc2ccccc2c1NC(=O)C1CCCO1 (stereo unspecified)	Peg3 prom inh-1 73.7 | Peg3 prom inh-2 inactive
C/C(=N\NC(=O)c1nnn(-c2nonc2N)c1CN(C)c1ccccc1)c1ccccc1O	Peg3 prom inh-1 50.5 | Peg3 prom inh-2 70.6
O=C(N/N=C/c1ccc([N+](=O)[O-])o1)c1cn2ccc3ccccc3c2n1	none
CCOc1cc(CNCCCN2CCOCC2)ccc1OCC(=O)Nc1cccc2ccccc12	Peg3 prom inh-1 50 | Peg3 prom inh-2 64
O=C(Nc1ccc(Cl)cc1)Nc1cccc(C(=O)O)c1	Peg3 prom inh-1 52.7, HIF-2a inh 65.7 | Peg3 prom inh-2 inactive
CC(=C\c1ccccc1)/C=C1/SC(=S)N(CCCC(=O)O)C1=O	TROY signal inh 59.5, HIF-2a inh 91.2
CCCCN(C)CCNC(=O)c1cc(-c2cccnc2)nc2ccc(S(=O)(=O)N3CCC(C)CC3)cc12	Peg3 prom inh-1 96 | Peg3 prom inh-2 74
Cc1cc(C2=NNC(=NC3CC3)SC2)c(C)n1-c1ccccc1F	Peg3 prom inh-1 104, TWEAK Fn14 block 104, KKLEB cytotox -58, TROY signal inh 89, HIF-2a inh 89 | Peg3 prom inh-2 98
CCCCN=C1NN=C(c2ccc3c(c2)OCCO3)CS1	TWEAK Fn14 block 70, TROY signal inh 62
CC(C)CC1C(=O)N(Cc2cn(CCC3OCCO3)nn2)CCS(=O)(=O)N1Cc1ccc(-c2ccc(F)cc2)cc1 (stereo unspecified)	Peg3 prom inh-1 50 | Peg3 prom inh-2 55
CC(=O)Nc1cnc(-c2cccc(C(=O)N(C)C)c2)cn1	none
O=C1CCC(C(=O)N2CCCCCC2)CN1Cc1cccc(C(F)(F)F)c1 (stereo unspecified)	none
Oc1c(I)cc(Cl)c2cccnc12	Peg3 prom inh-1 55 | Peg3 prom inh-2 68
CC(C)c1ccc(CN2CCC2(C)C(=O)Nc2cccc(Oc3ccccc3)c2)cc1 (stereo unspecified)	none
c1ccc(CN(Cc2ccccc2)c2nn[nH]n2)cc1	none
Cc1cc(C)nc(N2N=C(c3ccccc3)CC2=O)n1	none
O=C(Nc1nncs1)c1cc2c(s1)CCC2	none
CN(C)C(=O)c1ccc(N=Nc2c(O)c3ccccc3[nH]c2=O)cc1	none
Cc1ccc2c(c1)C1CN(C)CCC1N2C(=O)c1cccc(S(=O)(=O)N(C)C)c1 (stereo unspecified)	TROY signal inh 67
CCOC(=O)c1c(NC(=O)COc2ccccc2F)sc2c1CC(C)(C)NC2(C)C	Peg3 prom inh-1 85.5 | Peg3 prom inh-2 79.9
COc1ccc(OC)c(S(=O)(=O)Nc2cc3c4c(c2)CCC(=O)N4CCC3)c1	none
O=C(Nc1cc(S(=O)(=O)N2CCCCC2)ccc1Oc1ccccc1)C1=COCCO1	none
CC(=O)c1cccc(OCc2cc(C(=O)N(C)Cc3nccs3)no2)c1	none
COc1cccc(CNc2ncnc3cc(Cl)ccc23)c1	none
CCOc1cc(/C=N/Nc2nc(-c3cccc(S(=O)(=O)N4CCCC4)c3)cs2)ccc1O	Peg3 prom inh-1 52, TWEAK Fn14 block 61 | Peg3 prom inh-2 47
O=C(c1cnc(N2CCN(c3ncccn3)CC2)c2ccccc12)N1CCN(c2ncccn2)CC1	Peg3 prom inh-1 60.2 | Peg3 prom inh-2 inactive
COc1ccc(-c2cc(C(=O)N3CCN(c4ncccn4)CC3)c3ccccc3n2)c(OC)c1	Peg3 prom inh-1 53.4 | Peg3 prom inh-2 44.8
COc1ccc(N2CCN(Cc3nc4c(c(=O)n(C)c(=O)n4C)n3CC(C)=O)CC2)cc1	none
O=c1cc(CCl)nc(Cc2c(Cl)cccc2Cl)[nH]1	none
c1ccc(-c2nc(-c3ccccn3)no2)cc1	Peg3 prom inh-1 75.9, TWEAK Fn14 block 93.8, TROY signal inh 73.3 | Peg3 prom inh-2 46.4
